Measured values reported in PubChem BioAssay (EPA / NIEHS).
Results filed as inconclusive are left out. Active and inactive are the calls of the source. How the source made its calls: active means hit-call score of the fitted dose curve at least 0.9, where 1 is the maximum; inconclusive means response in the unintended direction; inactive means score below 0.9.

Legend:
[1] = TOX21_p53_BLA_p2_viability: Viability Assessment in the Tox21 HCT-116 p53 Agonism Beta-lactamase Assay, Phase 2 (AID 2283591);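 further: compound exposure lasted 16 h at 37 °C; actives lower the ATP signal meaning cytotoxicity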
Method in brief: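 Cytotoxicity readout: CellTiter-Glo ATP luminescence, 30 min at room temperature, after the beta-lactamase read. Cells were HCT116 exposed 16 h at 37C to compounds pin-transferred at 217-fold dilution from DMSO stocks.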

[2] = target: Cellular tumor antigen p53 (Homo sapiens) (UniProt P04637); experiment: TOX21_p53_BLA_p2_ratio: Tox21 HCT-116 p53 Agonism Beta-lactamase Assay, Ratio, Phase 2 (AID 2283592)
Cellular tumor antigen p53 (Homo sapiens), sequence (P04637 whole entry, looked up): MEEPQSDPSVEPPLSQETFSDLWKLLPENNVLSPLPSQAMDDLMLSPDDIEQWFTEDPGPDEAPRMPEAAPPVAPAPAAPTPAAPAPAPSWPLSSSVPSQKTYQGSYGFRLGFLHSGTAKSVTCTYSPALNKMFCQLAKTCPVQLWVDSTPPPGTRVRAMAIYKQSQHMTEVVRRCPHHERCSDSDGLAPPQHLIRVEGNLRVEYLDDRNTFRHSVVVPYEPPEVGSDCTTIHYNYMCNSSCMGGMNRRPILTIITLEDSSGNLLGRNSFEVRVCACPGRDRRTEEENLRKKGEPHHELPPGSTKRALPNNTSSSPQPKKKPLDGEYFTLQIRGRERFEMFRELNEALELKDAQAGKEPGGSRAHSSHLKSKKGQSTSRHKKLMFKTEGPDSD
Method in brief: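 Ratio endpoint: beta-lactamase cleavage of CCF4-AM, blue (460 nm) over green (530 nm). HCT116 reporter line; 16 h treatment, 37C; substrate 2 h RT.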

[3] = TOX21_p53_BLA_p3_viability: Viability Assessment in the Tox21 HCT-116 p53 Agonism Beta-lactamase Assay, Phase 3 (AID 2283593);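 further: cells exposed to compound for 16 h before reading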
Method in brief: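 Cellular ATP was quantified by CellTiter-Glo luminescence, read after 30 min at room temperature. Beforehand, HCT116 cells (4000/well) received compound 5 h post-seeding, 217-fold diluted from DMSO, then incubated 16 h at 37C.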

[4] = target: Cellular tumor antigen p53 (Homo sapiens) (UniProt P04637); experiment: TOX21_p53_BLA_p3_ratio: Tox21 HCT-116 p53 Agonism Beta-lactamase Assay, Ratio, Phase 3 (AID 2283596)
Method in brief: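 Cells were seeded at 4000/well, rested 5 h at 37C, then dosed with DMSO compound solutions (217-fold dilution) for 16 h. CCF4-AM substrate was loaded for 2 h at room temperature, and the 460/530 nm emission ratio was fitted for gain of signal versus DMSO.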

[5] = target: Cellular tumor antigen p53 (Homo sapiens) (UniProt P04637); experiment: TOX21_p53_BLA_p5_ratio: Tox21 HCT-116 p53 Agonism Beta-lactamase Assay, Ratio, Phase 5 (AID 2283599)
Method in brief: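 Beta-lactamase reporter ratio (blue 460 nm over green 530 nm, 405 nm excitation) after 2 h CCF4-AM loading, in HCT-116 cells exposed 16 h at 37 C to compounds pinned at 217-fold dilution. Increases relative to DMSO baseline scored.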

[6] = TOX21_p53_BLA_p5_viability: Viability Assessment in the Tox21 HCT-116 p53 Agonism Beta-lactamase Assay, Phase 5 (AID 2283600)
Method in brief: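 Luciferase-coupled ATP quantitation of cells treated for 16 h (37C, 5% CO2) with test chemicals delivered in DMSO via a 217-fold dilution; 4000 cells/well; reagent incubated 30 min at room temperature before luminescence reading.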

[7] = target: Cellular tumor antigen p53 (Homo sapiens) (UniProt P04637); experiment: TOX21_p53_BLA_p4_ratio: Tox21 HCT-116 p53 Agonism Beta-lactamase Assay, Ratio, Phase 4 (AID 2283601)
Method in brief: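 Signal is the blue/green (460nm/530nm) ratio of cleaved versus uncleaved CCF4-AM substrate, read after 2 h substrate loading. Cells were HCT116 carrying the p53-responsive beta-lactamase reporter, dosed 16 h at 37C, 5% CO2; CellTiter-Glo measured in parallel.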

[8] = target: Thyroid hormone receptor alpha (Rattus norvegicus) + Thyroid hormone receptor beta (Rattus norvegicus) (UniProt P18113+P63059); experiment: TOX21_TR_LUC_GH3_Antagonist_Followup: Tox21 GH3 Thyroid Hormone Receptor Antagonism Luciferase Follow-Up Assay (AID 2283942)
Method in brief: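 Loss of T3-driven (1.0 nM final) reporter activity in GH3 cells was read by ONE-Glo luminescence after 24 h incubation at 37C; 15-point compound series spanned 92 uM to 5nM final, 1,500 cells/well.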

THRA (gene 7067) = THRA (gene 7067) (UniProt P10827); experiment: TOX21_TRA_COA_Antagonist_Followup_ratio: Tox21 Thyroid Hormone Receptor alpha Antagonism through Coactivator Recruitment Follow-Up Assay, Ratio (AID 2283953)
THRA (gene 7067), sequence (P10827 whole entry, looked up, the tested form may be a part): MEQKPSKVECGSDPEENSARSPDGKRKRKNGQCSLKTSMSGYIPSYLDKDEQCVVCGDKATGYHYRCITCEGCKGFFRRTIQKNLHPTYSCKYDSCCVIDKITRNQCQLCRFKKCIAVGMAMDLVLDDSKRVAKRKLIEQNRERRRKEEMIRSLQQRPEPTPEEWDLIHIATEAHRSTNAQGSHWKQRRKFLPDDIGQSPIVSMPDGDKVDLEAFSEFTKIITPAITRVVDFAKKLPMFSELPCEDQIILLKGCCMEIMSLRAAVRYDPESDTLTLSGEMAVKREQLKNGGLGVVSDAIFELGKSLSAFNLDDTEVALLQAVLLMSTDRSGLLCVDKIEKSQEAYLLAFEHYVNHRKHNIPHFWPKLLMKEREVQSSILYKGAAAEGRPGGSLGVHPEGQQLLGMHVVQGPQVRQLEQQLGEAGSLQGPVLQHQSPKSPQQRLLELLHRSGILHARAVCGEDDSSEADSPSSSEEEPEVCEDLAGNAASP
Method in brief: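 We measured antagonism of T3-type coactivator recruitment using a TR-FRET ratio (emission 520 and 495 nm) between a Tb-labelled anti-GST antibody on TRα LBD (2.5 nM) and SRC-2 peptide (200 nM). Activity was scaled between DMSO and T3 wells.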

[9] = TOX21_TRB_BLA_Antagonist_Followup_viability: Viability Assessment in the Tox21 Thyroid Hormone Receptor beta Antagonism Beta-lactamase (BLA) Follow-Up Assay (AID 2283961)
Method in brief: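 HEK293T cells stably expressing GAL4-DBD/human TRβ-LBD with UAS-bla reporter, 3,000 cells/well in phenol red-free DMEM, 2% charcoal-stripped FBS. Compounds at 11 concentrations in triplicate, 18 h at 37C/5% CO2; viability by CellTiter-Glo luminescence after 30 min at room temperature.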

[10] = target: Retinoic acid receptor RXR-alpha (Homo sapiens) (UniProt P19793); experiment: TOX21_TR_RXR_BLA_Antagonist_Followup_ratio: Tox21 Thyroid Hormone Receptor beta Retinoid X Receptor alpha (RXRa) Antagonism Beta-lactamase (BLA) Follow-Up Assay, Ratio (AID 2283972)
Retinoic acid receptor RXR-alpha (Homo sapiens), sequence (P19793 whole entry, looked up): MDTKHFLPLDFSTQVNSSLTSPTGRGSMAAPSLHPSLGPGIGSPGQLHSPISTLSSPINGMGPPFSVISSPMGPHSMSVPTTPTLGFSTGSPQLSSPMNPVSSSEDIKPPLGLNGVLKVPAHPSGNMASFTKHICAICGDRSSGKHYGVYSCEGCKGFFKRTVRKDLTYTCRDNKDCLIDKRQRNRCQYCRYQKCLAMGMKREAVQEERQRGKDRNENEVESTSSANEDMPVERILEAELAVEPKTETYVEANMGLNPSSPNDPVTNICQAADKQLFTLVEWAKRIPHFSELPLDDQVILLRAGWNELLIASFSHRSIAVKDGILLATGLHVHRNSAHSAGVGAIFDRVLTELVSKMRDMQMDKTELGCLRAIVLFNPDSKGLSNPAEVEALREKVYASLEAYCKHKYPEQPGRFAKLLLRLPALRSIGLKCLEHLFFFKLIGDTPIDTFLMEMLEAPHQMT
Method in brief: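 RXRa-UAS-bla HEK293T cells in phenol red-free DMEM with 2% charcoal-stripped FBS; compounds at 11 concentrations in triplicate, 16 h at 37C. LiveBLAzer FRET-B/CCF4-AM substrate 2 h at room temperature; read as 460:530 nm ratio versus DMSO.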

[11] = TOX21_TR_RXR_BLA_Antagonist_Followup_viability: Viability Assessment in the Tox21 Thyroid Hormone Receptor beta Retinoid X Receptor alpha (RXRa) Antagonism Beta-lactamase (BLA) Follow-Up Assay (AID 2283979)
Method in brief: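 Follow-up compounds (11 concentrations, triplicate) were incubated 16 h at 37C/5% CO2 with HEK293T RXRa-bla cells seeded at 2,500/well in charcoal-stripped-serum medium. ATP content by CellTiter-Glo luminescence gave viability; curves fitted in both directions against DMSO.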

[12] = TOX21_p53_BLA_p4_viability: Viability Assessment in the Tox21 HCT-116 p53 Agonism Beta-lactamase Assay, Phase 4 (AID 2283597);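 further: hits lower the luminescence signal meaning cytotoxicity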
Method in brief: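 Cytotoxicity was inferred from loss of CellTiter-Glo luminescence. HCT116 cells had been dosed with compounds after 5 h plating, incubated 16 h at 37C and 5% CO2, and exposed to the CCF4-AM substrate for 2 h.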

CNC(=O)Oc1ccccc1C(=O)Nc1ccccc1
outcome [1]: inactive | outcome [2]: inactive | outcome [3]: inactive | outcome [4]: inactive | outcome [5]: inactive | outcome [6]: inactive | outcome [7]: inactive

O=C(O)CC(Cl)C(=O)O (stereo unspecified)
outcome [1]: inactive | AC50 [2]: 57.3 µM (active) | outcome [3]: inactive | outcome [4]: inactive | outcome [5]: inactive | outcome [6]: inactive | outcome [7]: inactive

N#CC(C#N)=C(C#N)C#N
outcome [1]: inactive | outcome [2]: inactive | outcome [3]: inactive | outcome [4]: inactive | outcome [6]: inactive

NC(=O)CI
outcome [1]: inactive | outcome [2]: inactive | outcome [3]: inactive | outcome [4]: inactive | outcome [5]: inactive | outcome [7]: inactive

COC(=O)C(c1ccccc1)C1CCCCN1 (stereo unspecified)
outcome [1]: inactive | outcome [2]: inactive | outcome [3]: inactive | outcome [4]: inactive | outcome [5]: inactive | outcome [7]: inactive

N#CC1(N=NC2(C#N)CCCCC2)CCCCC1
outcome [1]: inactive | outcome [2]: inactive | outcome [3]: inactive | outcome [4]: inactive | outcome [5]: inactive | outcome [7]: inactive

CCC[CH2][Sn]([CH2]CCC)([O]C(C)=O)[O]C(C)=O
outcome [1]: inactive | outcome [2]: inactive | AC50 [3]: 17.7 µM (active) | AC50 [4]: 32.2 µM (active) | outcome [5]: inactive | outcome [7]: inactive

O=C(N[C@@H]1N=C(c2ccccc2F)c2cccc3c2N(CC3)C1=O)c1cc2ccccc2[nH]1
outcome [1]: inactive | outcome [2]: inactive | outcome [3]: inactive | outcome [4]: inactive | outcome [5]: inactive | outcome [6]: inactive | AC50 [7]: 26.6 µM (active) | outcome [8]: inactive | outcome (THRA (gene 7067)): inactive | outcome [9]: inactive | outcome [10]: inactive | outcome [11]: inactive

C[C@]12N[C@H](Cc3ccccc31)c1ccccc12
outcome [1]: inactive | outcome [2]: inactive | outcome [3]: inactive | outcome [4]: inactive | outcome [6]: inactive | outcome [7]: inactive

COC(=O)C(C)N(C(=O)c1ccco1)c1c(C)cccc1C (stereo unspecified)
outcome [1]: inactive | outcome [2]: inactive | outcome [3]: inactive | outcome [12]: inactive | outcome [5]: inactive

CCCC(Cn1cncn1)c1ccc(Cl)cc1Cl (stereo unspecified)
outcome [1]: inactive | AC50 [2]: 75.6 µM (active) | outcome [3]: inactive | AC50 [4]: 85.7 µM (active) | outcome [5]: inactive | outcome [6]: inactive | AC50 [7]: 75.2 µM (active)

O=C(NCc1cccnc1)Nc1ccc([N+](=O)[O-])cc1
outcome [1]: inactive | outcome [2]: inactive | outcome [3]: inactive | outcome [12]: inactive | outcome [5]: inactive | outcome [6]: inactive | outcome [7]: inactive

CCCC[P+](CC)(CCCC)CCCC (tested in a mixture with another compound)
outcome [1]: inactive | outcome [2]: inactive | outcome [3]: inactive | outcome [12]: inactive | outcome [5]: inactive | outcome [6]: inactive | outcome [7]: inactive

C[C@@H]1CN(C2CCC(C#N)(c3ccc(F)cc3)CC2)CC[C@]1(C(=O)O)c1ccccc1 (stereo partly specified)
outcome [1]: inactive | outcome [2]: inactive | outcome [3]: inactive | outcome [4]: inactive | outcome [5]: inactive | outcome [7]: inactive

Clc1ccccc1-c1ccccc1Cl
outcome [1]: inactive | outcome [2]: inactive | AC50 [3]: 62.2 µM (active) | outcome [4]: inactive | outcome [5]: inactive | outcome [7]: inactive

O=c1[nH]oc2c1CCNC2
outcome [1]: inactive | outcome [2]: inactive | outcome [3]: inactive | outcome [4]: inactive | outcome [5]: inactive | outcome [7]: inactive

O=[N+]([O-])C(Br)Br
outcome [1]: inactive | outcome [2]: inactive | outcome [3]: inactive | outcome [4]: inactive | outcome [5]: inactive | outcome [7]: inactive

O=[Se]=O
AC50 [1]: 16.1 µM (active) | AC50 [2]: 2.8 µM (active) | AC50 [3]: 7.66 µM (active) | AC50 [4]: 0.777 µM (active) | outcome [5]: inactive | AC50 [7]: 4.23 µM (active)

NC1(c2ccccc2)CCCCC1
outcome [1]: inactive | outcome [2]: inactive | outcome [3]: inactive | outcome [4]: inactive | outcome [5]: inactive | outcome [7]: inactive

COC1=CC(=O)O[C@@H](CCc2ccccc2)C1
outcome [1]: inactive | outcome [2]: inactive | outcome [3]: inactive | outcome [12]: inactive | outcome [5]: inactive | outcome [6]: inactive | outcome [7]: inactive

C=CCC1(C(C)CCC)C(=O)N=C(S)NC1=O (stereo unspecified)
outcome [1]: inactive | outcome [2]: inactive | outcome [3]: inactive | outcome [4]: inactive | outcome [5]: inactive | outcome [7]: inactive

CNC(C)[C@@H]1CC[C@@H](N)[C@@H](O[C@H]2[C@H](O)[C@@H](O[C@H]3OC[C@](C)(O)[C@H](NC)[C@H]3O)[C@H](N)C[C@@H]2N)O1 (stereo partly specified) (tested in a mixture with another compound)
outcome [1]: inactive | outcome [2]: inactive | outcome [3]: inactive | outcome [4]: inactive | outcome [6]: inactive
